The nature of experiment [1]: Primary qHTS for inhibitors of La Crosse Virus (LACV) - induced cell death in SH-SY5Y cells (AID 1508616).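 Also: top concentration of the series differs between compounds; 0% = infected DMSO wells and 100% = uninfected DMSO wells; higher means more rescue of cells from virus-induced death.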 A digest of the protocol:
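Rescue of virus-induced death was read as ATPLite luminescence after 6 days at 37C, scaled between DMSO wells with LACV and without virus. Cells were SH-SY5Y, 6000/well, infected at 0.01 MOI after compound addition.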

The target in experiment [2] is Calcium and integrin-binding protein 1 (Homo sapiens) (UniProt Q99828). As to the kind of experiment: Primary qHTS for Identification of Calcium Integrin Binding Protein 1 (CIB1) Competitor (AID 1508620).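 Also: GST tagged CIB1 binding a fluorescein labelled alphaIIb integrin peptide tracer; top concentration of the series differs between compounds; % is scaled to controls: 0 for no effect and ±100 for the full control effect.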 A digest of the protocol: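 Fluorescence polarization competition: CIB1-GST (1 uM final) preincubated with compound 15 min at room temperature, then FITC-labeled alphaIIb peptide (100 nM final) added for another 15 min. Polarization read at Ex 480/Em 540.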
On the technique in general: Quantitative high-throughput screening tests each substance at several concentrations.

Experiment [3] in a line: Primary qHTS for small molecule stabilizers of the endoplasmic reticulum resident proteome: Secreted ER Calcium Modulated Protein (SERCaMP) assay (AID 1508630). Also: % is scaled to controls: 0 for no effect and ±100 for the full control effect. A digest of the protocol: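 The SH-SY5Y reporter protocol was run at 3 concentrations up to 38.3 uM (primary) or 11 concentrations (follow-up): 16 h compound, 100 nM thapsigargin for 4 h, then extracellular luciferase luminescence.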

The nature of experiment [4]: A High-Content qHTS Against Drug Library for the Identification of Small Molecules that Inhibit DYT1 Early Onset Primary Dystonia-Associated Cell Pathology (AID 1645839; calls by dose curve). A digest of the protocol: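 Induced EGFP-delE TorsinA cells are imaged after 48 h of compound treatment. Punctate fusion-protein distribution gives the %pathology value, while nuclei counts flag toxicity. Wild-type EGFP-hTOR1A cells define the normal pattern.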

Experiment [5] deals with Cytochrome P450 2D6 (Homo sapiens) (UniProt P10635). In words: Cytochrome P450 family 2 subfamily D member 6 (CYP2D6) small molecule antagonists: luciferase biochemical (cell-free) qHTS assay (AID 1645840; active = well fitted curve in the direction sought with a large enough effect in the repeat runs; an effect the other way counts as inactive or inconclusive; also: nearly all actives have a fitted effect of over 55% in size; also: potency is read from the fitted curve at half-maximal effect). A digest of the protocol:
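P450-Glo CYP2D6 system: proluciferin substrate converted by enzyme to luciferin, read by luminescence proportional to activity. Enzyme-substrate mix with compound 10 min at room temperature, then NADPH regeneration 1 h before detection reagent.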

Experiment [6] addresses Cytochrome P450 2C9 (Homo sapiens) (UniProt P11712). As to the kind of experiment: Cytochrome P450 family 2 subfamily C member 9 (CYP2C9) small molecule antagonists: luciferase biochemical (cell-free) qHTS assay (AID 1645842; active = well fitted curve in the direction sought with a large enough effect in the repeat runs; an effect the other way counts as inactive or inconclusive; also: nearly all actives have a fitted effect of over 55% in size; also: potency is read from the fitted curve at half-maximal effect). A digest of the protocol:
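P450-Glo CYP2C9 system: proluciferin substrate with enzyme in mix containing 0.4% BSA, 10 min at room temperature, then NADPH regeneration solution added and incubated 1 h at 37C. Detection reagent stopped reaction; luminescence read after 20 min as RLU.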

Experiment [7] concerns the target Papain (Carica papaya) (UniProt P00784). In words: Primary qHTS assay for inhibitors of the protease papain (AID 1645873).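 Also: papain turnover of Z-FR-AMC read as the AMC fluorescence gain over 10 min.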 Also: potency is read from the fitted curve at half-maximal effect. As to activity change, negative = inhibition: % is scaled to controls: 0 for no effect and ±100 for the full control effect.
Experiment [8] in a line: Counterscreen qHTS for small molecule stabilizers of the endoplasmic reticulum resident proteome: GLuc-NoTag assay (AID 1508627). Also: potency is read from the fitted curve at half-maximal effect.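 As to activity change, negative = inhibition: 0% = thapsigargin alone and -100% = DMSO vehicle control.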 A digest of the protocol:
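Secreted GLuc lacking the SERCaMP modification is measured in SH-SY5Y cells exposed to compound for 19 h and then to thapsigargin (100 nM, 4 h) to deplete ER calcium; hits retested at 11 concentrations, up to 76.6 uM.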
(The purpose of a counterscreen is to sort out artefacts and off-target activity.)

Experiment [9] is described as follows: Primary qHTS to identify inhibitors of SARS-CoV-2 cell entry (AID 1645846; calls by dose curve; also: nearly all actives have a fitted effect of over 45% in size; also: potency is read from the fitted curve at half-maximal effect). The conditions noted are these: activity change, negative = inhibition: at 57.1 µM (top of the series) unless noted. A digest of the protocol: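 Inhibition of spike-mediated entry was scored in human ACE2-transfected Expi293F cells. Particles were MLV-pseudotyped with Wuhan-Hu-1 S carrying a 19-aa C-terminal deletion; signal was luciferase after two days, scaled between spike PP and fusion-protein-free PP.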

Experiment [10] is described as follows: Confirmatory qHTS for small molecule stabilizers of the endoplasmic reticulum resident proteome: Secreted ER Calcium Modulated Protein (SERCaMP) assay (AID 1508628). Also: % is scaled to controls: 0 for no effect and ±100 for the full control effect; nearly all actives have a fitted effect of over 40% in size. A digest of the protocol: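 Reporter secretion upon ER calcium depletion (100 nM thapsigargin, 4 h, 37C) is measured as medium luminescence with coelenterazine, after 16 h compound pretreatment of SH-SY5Y-GLuc-SERCaMP cells; primary at three concentrations up to 38.3 uM, follow-up at 11 (up to 76.6 uM).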

A short description of experiment [11]: Cell Viability qHTS for small molecule stabilizers of the endoplasmic reticulum resident proteome (AID 1508629).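 Also: human SH-SY5Y neuroblastoma cells carrying the GLuc-SERCaMP reporter; compound exposure about 46 h in total before the viability read; % is scaled to controls: 0 for no effect and ±100 for the full control effect.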 As to conditions: cell viability counter-screen, 100 nM thapsigargin for final 4 h.
Experiment [12] is described as follows: Cytotoxicity counterscreen for inhibitors of SARS-CoV-2 cell entry (AID 1645845; calls by dose curve; also: % is scaled to controls: 0 for no effect and ±100 for the full control effect; nearly all actives have a fitted effect of over 50% in size). A digest of the protocol:
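After a 15 min room-temperature ATPLite 1step step, luminescence reflected ATP remaining in HEK293-ACE2 cells exposed to compound for 1 h plus 48 h at 37 C, with percent activity set by cell and no-cell controls.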

Records with an inconclusive call do not appear. Calls of active or inactive are those of the source. Unless noted, calls follow the shape of the dose curve; as a rule, active = well fitted curve in the direction sought with a large enough effect; inconclusive = small, poorly fitted or top-dose-only effect, or another doubt; inactive = no such curve, though single readings can be large; an effect the other way counts as inactive or inconclusive.

Chain of Cytochrome P450 2C9 (Homo sapiens) (P11712 whole entry, looked up): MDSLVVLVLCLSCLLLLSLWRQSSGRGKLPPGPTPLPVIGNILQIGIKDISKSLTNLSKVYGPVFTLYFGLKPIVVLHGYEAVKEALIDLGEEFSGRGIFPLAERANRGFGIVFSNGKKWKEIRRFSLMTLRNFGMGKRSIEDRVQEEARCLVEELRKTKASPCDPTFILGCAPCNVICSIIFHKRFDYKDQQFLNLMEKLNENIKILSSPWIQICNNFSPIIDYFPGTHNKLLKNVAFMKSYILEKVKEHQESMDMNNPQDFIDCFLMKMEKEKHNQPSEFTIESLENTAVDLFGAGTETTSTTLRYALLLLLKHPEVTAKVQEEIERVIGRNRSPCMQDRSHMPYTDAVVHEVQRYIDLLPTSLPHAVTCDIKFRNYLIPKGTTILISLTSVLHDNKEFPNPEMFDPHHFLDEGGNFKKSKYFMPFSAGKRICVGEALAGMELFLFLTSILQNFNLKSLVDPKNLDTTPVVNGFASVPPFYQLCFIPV
Chain of Cytochrome P450 2D6 (Homo sapiens) (P10635 whole entry, looked up): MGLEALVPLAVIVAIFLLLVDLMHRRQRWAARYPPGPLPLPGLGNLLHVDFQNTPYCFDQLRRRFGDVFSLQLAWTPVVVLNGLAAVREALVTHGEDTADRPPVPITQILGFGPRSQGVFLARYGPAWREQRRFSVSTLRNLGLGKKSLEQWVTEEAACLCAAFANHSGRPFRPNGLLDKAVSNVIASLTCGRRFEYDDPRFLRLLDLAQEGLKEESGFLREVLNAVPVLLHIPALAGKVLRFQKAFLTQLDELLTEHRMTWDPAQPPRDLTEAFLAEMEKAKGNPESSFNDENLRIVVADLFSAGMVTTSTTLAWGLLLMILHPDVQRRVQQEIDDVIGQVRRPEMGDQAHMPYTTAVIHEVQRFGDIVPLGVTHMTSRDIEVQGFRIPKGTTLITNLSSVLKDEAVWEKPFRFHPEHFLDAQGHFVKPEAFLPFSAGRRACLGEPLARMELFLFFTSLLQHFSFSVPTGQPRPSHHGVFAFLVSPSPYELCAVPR
Chain of Calcium and integrin-binding protein 1 (Homo sapiens) (Q99828 whole entry, looked up): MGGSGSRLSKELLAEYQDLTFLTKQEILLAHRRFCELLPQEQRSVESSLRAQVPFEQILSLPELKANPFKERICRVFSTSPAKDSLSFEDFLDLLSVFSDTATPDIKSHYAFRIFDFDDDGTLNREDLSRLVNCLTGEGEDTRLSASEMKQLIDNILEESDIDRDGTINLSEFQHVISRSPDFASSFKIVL
Chain of Papain (Carica papaya) (P00784 whole entry, looked up): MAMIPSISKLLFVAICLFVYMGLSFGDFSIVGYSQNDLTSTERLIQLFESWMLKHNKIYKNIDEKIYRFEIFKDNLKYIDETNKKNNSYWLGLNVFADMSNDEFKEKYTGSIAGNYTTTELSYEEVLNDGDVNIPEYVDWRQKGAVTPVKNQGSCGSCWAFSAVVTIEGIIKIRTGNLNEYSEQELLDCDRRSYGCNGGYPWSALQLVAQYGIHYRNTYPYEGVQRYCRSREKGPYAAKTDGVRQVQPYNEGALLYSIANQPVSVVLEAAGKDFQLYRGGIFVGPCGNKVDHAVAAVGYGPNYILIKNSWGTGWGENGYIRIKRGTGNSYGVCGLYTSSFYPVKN

With `CC(C)=CCOc1c2occc2cc2ccc(=O)oc12`, the Potency entry in experiment [1], in [2], in experiment [4] and in experiment [7] was “inactive” each time. In experiment [3], the result was inactive. The Potency in experiment [5] was 0.871 µM (active); in experiment [6] it was 0.347 µM (active).
Consider `CN(C)CCc1ccc(O)cc1`, for which the Potency entry in [1], in experiment [2], in experiment [4], in experiment [5] and in experiment [6] was “inactive” each time. The outcome in experiment [3] was inactive.
In the case of `Cc1ccc2c(c1)C1CN(C)CCC1N2` (stereo not given), the Potency result in experiment [1], in [2], in experiment [4] and in experiment [6] was “inactive” throughout. For the same molecule, the result in [3] was inactive. Further, the Potency in [5] was 4.25 µM (active).
As for `NP(N)(=O)NC(=O)c1ccc(F)cc1`, the Potency entry in [1], in [2], in experiment [4], in experiment [5] and in experiment [6] was “inactive” throughout. Besides, the result in experiment [3] was inactive.
Take `Fc1ccc(C(OCCN2CCN(CCCc3ccccc3)CC2)c2ccc(F)cc2)cc1`: the Potency result in experiment [1], in experiment [2] and in experiment [7] was “inactive” throughout. Besides, the Potency is 44.7 µM (active) in experiment [8] and 17.8 µM (active) in experiment [9]. Further, the outcome in experiment [3] was inactive.
With `NN=C(N)N`, the Potency entry in experiment [1], in experiment [2], in [4], in experiment [5], in experiment [6] and in experiment [7] was “inactive” in each case. In addition, the result in [3] was inactive. Also, in experiment [9], the activity change, negative = inhibition came out at 4.5%.
As for `c1ccc(C2CC2)c(OCC2=NCCN2)c1`, the Potency entry in [1], in experiment [2], in [4], in [6] and in experiment [7] was “inactive” throughout. Also, in [3], the result was inactive. In addition, the Potency in [5] was 4.36 µM (active).
Consider `CCN(CC)CCOC(=O)C(O)(c1ccccc1)c1ccccc1`, for which the Potency result in [1], in experiment [2], in experiment [8], in [10], in [4] and in experiment [6] was “inactive” in each case. For the same molecule, in experiment [11], the max response was 31.2% (inactive). Further, the Potency in experiment [5] is 5.49 µM (active).
As for `CNCC(O)c1ccc(O)cc1` (stereo not given), the Potency entry in experiment [1], in experiment [2], in experiment [4], in [5], in experiment [6] and in experiment [7] was “inactive” each time. For the same molecule, in experiment [3], the outcome was inactive. For the same molecule, the activity change, negative = inhibition in experiment [9] is -17.4%.
In the case of `CC(O)(CS(=O)(=O)c1ccc(F)cc1)C(=O)Nc1ccc(C#N)c(C(F)(F)F)c1` (stereo not given), the Potency entry in experiment [1], in experiment [2], in experiment [12] and in experiment [7] was “inactive” each time. Besides, the outcome in experiment [3] was inactive. Also, in [9], the activity change, negative = inhibition was -21.9%.
With `CCC1(C2=NCCN2)Cc2ccccc2O1` (stereo not given), the Potency result in experiment [1], in [2], in experiment [4], in experiment [6] and in experiment [7] was “inactive” in each case. Moreover, the outcome in experiment [3] was inactive.
Turning to `CC[N+](CC)(CC)CC`, the Potency result in experiment [1], in [2], in [4], in experiment [5] and in experiment [6] was “inactive” each time. In addition, in experiment [3], the outcome was inactive.
For the molecule `c1ccc2c(c1)OCC(C1=NCCN1)O2` (stereo not given), the Potency entry in [1], in [2], in experiment [6] and in [7] was “inactive” each time. Moreover, in experiment [3], the outcome was inactive. Besides, the Potency in experiment [5] is 19.5 µM (active).
Regarding `CCCN1CCC[C@@H]2Cc3[nH]ncc3C[C@H]21`, the Potency result in experiment [1], in experiment [2], in experiment [4], in experiment [5], in experiment [6] and in [7] was “inactive” throughout. For the same molecule, the outcome in [3] was inactive.
In the case of `CN1C(=S)CN=C(c2ccccc2)c2cc(Cl)ccc21`, the Potency result in experiment [1], in experiment [2] and in experiment [4] was “inactive” throughout. In addition, in experiment [3], the result was inactive. The Potency in experiment [6] was 12.3 µM (active).
With `CC(C)CC(N(C)C)C1(c2ccc(Cl)cc2)CCC1` (stereo not given), the Potency result in [1], in experiment [2], in experiment [8], in experiment [10], in experiment [4] and in experiment [6] was “inactive” in each case. In addition, the Potency result in [12] is “inactive”. The max response in experiment [11] is 6.57% (inactive). Moreover, in experiment [3], the result was inactive. The Potency in experiment [5] was 4.36 µM (active). For the same molecule, the activity change, negative = inhibition in [9] turned out to be 2.03%.
For `C[C@]12CCC(=O)C(O)=C1CC[C@@H]1[C@@H]2CC[C@]2(C)C(=O)CC[C@@H]12`, the Potency entry in experiment [1], in [2], in experiment [4], in [5], in experiment [6] and in experiment [12] was “inactive” throughout. Besides, in experiment [9], the Potency result is “inactive”. The result in experiment [3] was inactive.
As to `Cc1cccc(C)c1NC(=O)CN1CCCC1=O`, the Potency entry in experiment [1], in experiment [2], in [4], in experiment [5], in experiment [6] and in experiment [12] was “inactive” each time. In addition, the Potency entry in experiment [7] was “inactive”. The outcome in experiment [3] was inactive. Moreover, in experiment [9], the activity change, negative = inhibition was -12.8%.
Regarding `C[C@]12C/C(=C/O)C(=O)C[C@@H]1CC[C@@H]1[C@@H]2CC[C@@]2(C)[C@H]1CC[C@]2(C)O`, the Potency entry in [1] and in [2] was “inactive” in each case.
Take `CCN(C(C)=O)c1cccc(-c2ccnc3c(C#N)cnn23)c1`: the Potency result in [1], in experiment [2], in experiment [4] and in [5] was “inactive” throughout. In [3], the result was inactive.
`Clc1cccc(N2CCNCC2)c1`: the Potency result in experiment [1], in [2], in [4] and in experiment [6] was “inactive” in each case. The result in [3] was inactive. For the same molecule, the Potency in experiment [5] was 8.71 µM (active).
As to `CCOC(=O)C1(c2ccccc2)CCN(CCC(C#N)(c2ccccc2)c2ccccc2)CC1`, the Potency result in experiment [1], in [2] and in experiment [4] was “inactive” in each case. For the same molecule, the Potency in experiment [5] was 1.74 µM (active); in [6], 1.55 µM (active).
As to `Cc1ccc(S(=O)(=O)N[C@@H](CCCCN)C(=O)CCl)cc1`, the Potency entry in [1], in experiment [2] and in experiment [4] was “inactive” each time. Also, the result in [3] was inactive. The values for the Potency in experiment [5] and in experiment [7] were 17.2 µM (active) and 14.1 µM (active), respectively.
Take `O=C(O)c1ccc2[nH]cc(CCCCN3CC=C(c4ccccc4)CC3)c2c1`: the Potency entry in experiment [1], in [2], in [4] and in [6] was “inactive” in each case. In experiment [3], the outcome was inactive. In addition, in experiment [5], the Potency was 15.5 µM (active).
As for `Cc1ccc(-c2nc3ccc(C)cn3c2CC(=O)N(C)C)cc1`, the Potency result in [1], in [2], in [4] and in experiment [6] was “inactive” in each case. The result in experiment [3] was inactive.
Take `CC(=O)[C@H]1CC[C@H]2[C@@H]3CC[C@H]4C[C@H](O)CC[C@]4(C)[C@H]3C(=O)C[C@]12C`: the Potency result in [1], in [2] and in [4] was “inactive” each time. In [3], the outcome was inactive.
`CC(C)(N)Cc1ccc(Cl)cc1`: the Potency entry in experiment [1], in [2], in experiment [4] and in experiment [6] was “inactive” each time. Moreover, in experiment [5], the Potency is 6.17 µM (active).
As for `CC[N+]1(C)CCCC(OC(=O)C(O)(c2ccccc2)c2ccccc2)C1` (stereo not given), the Potency entry in experiment [1], in experiment [2], in experiment [4] and in experiment [6] was “inactive” throughout. The Potency in experiment [5] is 2.75 µM (active).

Source of the values: PubChem BioAssay (NCATS).
